Values without a mark were called inactive.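 Rule for the calls: active = growth AUC significantly below the DMSO wells by Dunnett test; inactive = the rest.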
test system: Carnobacterium 1 (Carnobacterium gallinarum); assay: relative growth (AUC of 72 h growth curve relative to DMSO control, dAUC) (ratio); higher = more growth (less inhibition), active = hit call of the paper; conditions: 20 µM
Description: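 Environmental bacterial isolates (Iceland stream sediment and Silwood Park soil) and whole stream-sediment communities were grown in LB from a 1:100 dilution with each pesticide at 20 µM (1% DMSO). A600 was read hourly for 72 h and the area under a spline-fitted growth curve (AUC) was computed. dAUC is the mean AUC of 3 biological replicates divided by the mean AUC of the DMSO controls. Significance was tested by Dunnett's test against the DMSO control.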

Row | SMILES | relative growth
1 | CN(C)C(CSS(=O)(=O)O)CSS(=O)(=O)O | 1.03
2 | COCC(=O)N(c1c(C)cccc1C)C(C)C(=O)OC (configuration not stated) | 1.13
3 | COc1ccc(-c2ccccc2)cc1NNC(=O)OC(C)C | 0.828
4 | CCCN(CCC)C(=O)SCc1ccccc1 | 1.04
5 | COc1ccc(C(=CC(=O)N2CCOCC2)c2ccc(Cl)cc2)cc1OC (mixture of isomers) | 1.56
6 | C[N+](C)(C)CCCl | 1.05
7 | O=C(Nc1ccccc1-c1ccc(Cl)cc1)c1cccnc1Cl | 0.968
8 | Cc1cccc2sc3nncn3c12 | 0.911
9 | CC1(C(=O)Nc2ccc(O)c(Cl)c2Cl)CCCCC1 | 0.935
10 | COCC(C)N(C(=O)CCl)c1c(C)csc1C (configuration not stated) | 0.859
11 | N#CCNC(=O)c1cnccc1C(F)(F)F | 1.06
12 | Fc1ccc([C@]2(Cn3cncn3)O[C@H]2c2ccccc2Cl)cc1 (racemic) | 0.995
13 | CC(C)(C)[C@@H](O)[C@H](Oc1ccc(Cl)cc1)n1cncn1 | 1.06
14 | CC1=NNC(=O)N(/N=C/c2cccnc2)C1 | 1.3
15 | CC(C)OC(=O)Nc1cccc(Cl)c1 | 1.5
16 | N#Cc1cc(Br)c(O)c(Br)c1 | 1.05
17 | COc1ncc(F)c2nc(S(=O)(=O)Nc3c(F)cccc3F)nn12 | 1.1
18 | COc1cc(OC)nc(NC(=O)NS(=O)(=O)c2ncccc2C(=O)N(C)C)n1 | 1.09
19 | COCC(=O)N(c1c(C)cccc1C)[C@H](C)C(=O)OC | 1.12
20 | Oc1ccc(Cl)cc1Cc1cc(Cl)ccc1O | 0.00911 (active)
21 | O=[N+]([O-])c1cc(C(F)(F)F)c(Cl)c([N+](=O)[O-])c1Nc1ncc(C(F)(F)F)cc1Cl | 0.00939 (active)
22 | O=C1C=C(N(Cc2ccc(Cl)nc2)CC(F)F)CO1 | 1.06
23 | Cc1nc(N(C)C)nc(OC(=O)N(C)C)c1C | 0.883
24 | ClC1C(Cl)C(Cl)C(Cl)C(Cl)C1Cl (configuration not stated) | 0.955
25 | CC[C@H](C)C1O[C@]2(C=C[C@@H]1C)C[C@@H]1C[C@@H](C/C=C(\C)[C@@H](O[C@H]3C[C@H](OC)[C@@H](O[C@H]4C[C@H](OC)[C@H](NC)[C@H](C)O4)[C@H](C)O3)[C@@H](C)/C=C/C=C3\CO[C@@H]4[C@H](O)C(C)=C[C@@H](C(=O)O1)[C@]34O)O2 (some centres not stated) | 0.609
26 | CO/C=C(/C(=O)OC)c1ccccc1Oc1cc(Oc2ccccc2C#N)ncn1 | 1.27
27 | CCCCC(C#N)(Cn1cncn1)c1ccc(Cl)cc1 (configuration not stated) | 0.998
